Only some compounds are listed: those with a hit (about 3.5% of all), similar ones and a draw of the others.
Pf apPOL block: Pf-apPOL DNA polymerase inhibition; inhibition, % at 10 µM; 210,000 compounds, 0.25% hits; Recombinant Pf-apPOL, molecular beacon fluorescence, 1.5 h; AID 1794808
mHTT-CaM PPI inh: disrupts binding of mutant huntingtin to calmodulin; P42858; AlphaScreen His-mHTT/GST-CaM binding, luminescence; inhibition, % at 15 µM; 190,000 compounds, 3.6% hits; AID 1671202
Numbers stand for hits; - = inactive; . = no result given; ! = not confirmed by another sample. No stated cut-off is given here; in the data, active means inhibition above about 50%; inactive means the rest.

SMILES | Pf apPOL block | mHTT-CaM PPI inh
CC(C)Cn1c(=O)c(N2CCN(C(=O)NC3CCCCC3)CC2)nc2ccncc21 | - | -
COCCn1cc2c3c(cccc31)CN(C(=O)Nc1cc(C)cc(C)c1)CC2 | - | -
OC(C#CC(O)(c1ccccc1)c1ccccc1)c1cccs1 (centres undefined) | - | -
CCN1c2cc(Cl)ccc2C(=O)NC12CCN(C(=O)NCc1ccc(F)cc1)CC2 | - | 58
O=[N+]([O-])c1ccc(O)c(/C=C/c2ccc3cccc(O)c3n2)c1 | - | 59.9
O=C(Cc1ccccc1)Nc1ncc(S(=O)(=O)c2ccc([N+](=O)[O-])cc2)s1 | - | -
C[C@H](c1ccccc1)N1C[C@@H](COCc2ccccc2)Oc2cc(N3CCC[C@@H]3CO)ccc2S1(=O)=O | - | 68.3
CCOc1ccccc1C(=O)n1cc(Cl)cn1 | 98! | -
COc1ccc(C2SCCN2S(=O)(=O)c2ccc([N+](=O)[O-])cc2)cc1Br (centres undefined) | - | -
CC(C)(C)NC(=O)N1CCC(CNC(=O)c2ccccn2)CC1 | - | -
COc1cc(C(CCN2CCOCC2)c2c(OC)cc(OC)c3c(C)cc(=O)oc23)cc(OC)c1OC (centres undefined) | - | -
O=C(c1ccnc(-c2cccs2)c1)N1CCCCCC1 | - | -
Cc1ccc(OCC(=O)Nc2ccc(C(C)C)cc2)cc1 | - | -
Cc1cc(C)cc(NC(=O)c2csc(-c3ccc(C)n3C)n2)c1 | - | -
CCCc1nnsc1C(=O)Nc1nc(-c2cc([N+](=O)[O-])cs2)cs1 | - | -
CN(C)S(=O)(=O)N1CCN(Cc2nc3ccccc3[nH]2)CC1 | - | -
O=[N+]([O-])c1ncn(Cc2cccc(Br)c2)n1 | - | -
COc1ccc2oc(=O)c(C(=O)Nc3cc(C(F)(F)F)ccc3Cl)cc2c1 | - | -
O=C(O)c1cc2c3c(c1)C1C=CCC1C(c1ccccc1)N3CC1CC=CC21 (centres undefined) | - | 94
O=C(NCCCN1CCN(c2cccc(Cl)c2)CC1)C1(n2cccc2)CCCCC1 | - | 98
O=c1nc(/C=C/c2cccn2-c2ccc([N+](=O)[O-])cc2)cc(C(F)(F)F)[nH]1 | - | -
O=C(c1c(F)cccc1F)N1CCN(c2ccc(Cl)c(Cl)c2)CC1 | - | -
CC(=O)N1CCN(CC(=O)N2N=C(c3ccccc3)CC2c2ccc(C)cc2)CC1 (centres undefined) | - | 64
O=C(CN(Cc1ccccc1Cl)S(=O)(=O)c1ccc(Cl)cc1)NCc1cccnc1 | - | -
Cc1ccccc1-n1cnc(C(=O)NC2CC3CCC2C3)n1 (centres undefined) | - | -
SMILES | Pf apPOL block | mHTT-CaM PPI inh
Cc1ccc(-c2csc(N3N=C(c4ccc([N+](=O)[O-])cc4)CC3=O)n2)cc1 | - | 53.0
CC12CC(NC(=O)N1c1ccccc1F)c1ccccc1O2 (centres undefined) | - | -
c1ccc(-c2nnc3sc(C4CCCCC4)nn23)nc1 | . | -
CCN(CC)C1C(=O)Nc2ccc(Br)cc2C1c1ccccc1Cl (centres undefined) | - | 94.0
OCCn1c(-c2ccc(F)cc2)csc1=Nc1cccc(Cl)c1 | - | 98
CNC(=O)c1cc(Nc2nnc(-c3ccc(C)cc3)c3ccccc23)ccc1OC | - | 72
O=C1C(=Cc2ccc3c(c2)OCO3)Oc2c1ccc1c2CN(Cc2ccccn2)CO1 | - | 100
O=C(O)CCC(=O)N1N=C(c2ccc([N+](=O)[O-])cc2)CC1c1ccc(Br)cc1 (centres undefined) | - | -
Oc1c(C(Nc2ccc(F)cc2)c2ccncc2)ccc2cccnc12 (centres undefined) | - | 100
O=C(Nc1cccc(O)c1)c1nn2c(C(F)(F)F)cc(-c3ccco3)nc2c1Br | - | 61
O=[N+]([O-])c1ccc(CNc2ccc(F)c(F)c2)cc1 | - | -
CC(C)CC(=O)N1CCc2cn(CC(C)C)c3cccc(c23)C1 | - | -
Cc1ccc(C)c(N2CCN(Cc3ccc(-c4ccccc4[N+](=O)[O-])o3)CC2)c1 | - | 70
COc1cccc(CC(=O)N2CCC(n3c(C4CCCC4)nc4cccnc43)C2)c1 (centres undefined) | - | -
COc1ccc(CC(=O)N2CCC(Cc3nnc(-c4ccccc4)o3)CC2)cc1Cl | - | -
CCOc1ccccc1NC(=O)c1c(NCc2cccnc2)sc2c1CCC(C)C2 (centres undefined) | - | -
O=C(c1cc2ccccc2[nH]1)N1CCN(Cc2csc(-c3ccccc3)n2)CC1 | - | 66.5
CC1CCCN(C(=O)c2cc3c(n2C)CCN(Cc2ccc(F)cc2)C3)C1 (centres undefined) | - | 58
O=[N+]([O-])c1ccc(N2CCN(S(=O)(=O)c3ccccc3)CC2)cc1SCc1ccco1 | - | 98
CC(=O)NC1=NN(C(C)=O)C(C)(c2ccc([N+](=O)[O-])cc2)S1 (centres undefined) | - | -
CSc1nc(-c2ccc(Cl)cc2)nc(SC)c1Cl | - | .
Cc1cc(NC(=O)c2ccccc2)ccc1NC(=O)c1ccccc1 | - | -
Cc1ccc(CNc2ccc3[nH]ncc3c2)cc1 | - | 82
CCOc1ccc(S(=O)(=O)NC(=O)c2ccccc2)cc1 | - | -
COc1ccc(S(=O)(=O)N=C2C(C)=CC(=O)C(S(=O)(=O)c3ccccc3)=C2C)cc1 | - | -
SMILES | Pf apPOL block | mHTT-CaM PPI inh
O=C(c1ccc2nc(N3C(=O)CCC3=O)sc2c1)N1CCCCC1 | - | -
CCCc1ccc(Oc2c(-c3ccc(O)cc3O)n[nH]c2C)cc1 | - | 80.0
C=CCn1cnc2c1c(=O)n(CC(C)C)c(=O)n2-c1ccc(C)cc1C | - | -
COc1ccccc1NC(=O)c1c(NCc2ccccn2)sc2c1CCC(C)C2 (centres undefined) | - | -
Cc1ccc(-n2sc(=O)n(Cc3ccc(F)cc3)c2=O)cc1 | - | .
Cc1c(Cc2ccccc2)sc(NC(=O)c2ccc(Cl)cc2)c1C(N)=O | - | -
COc1ccc(-c2csc(Nc3ccc(C)cn3)n2)cc1 | - | -
Cc1cccc(-c2nc(C3CCN(C(=O)c4ccc(Cl)cc4)CC3)no2)c1 | - | -
O=C(Nc1c2c(nn1-c1ccc([N+](=O)[O-])cc1)CS(=O)(=O)C2)c1cccs1 | - | -
O=C(c1ccc(C(F)(F)F)s1)N1CC2CC1CC2NS(=O)(=O)c1cccnc1 (centres undefined) | - | -
COc1ccc(N=C2NC(=O)CC(C(=O)Nc3cc(C(F)(F)F)ccc3Cl)S2)cc1 (centres undefined) | - | 78
CC1CCN(c2ncc3c(n2)CCN(Cc2ccccc2F)C3)CC1 | - | -
O=C1Nc2ccccc2S/C1=C\C(=O)N1CCN(c2ccc(F)cc2)CC1 | - | -
CC(C)Oc1cccc(C(=O)Nc2ccc(F)c(Cl)c2)c1 | - | -
CC(C)(Oc1ccc(Cl)cc1)C(=O)Nc1ccc2c(c1)OCO2 | - | -
O=C(c1ccccc1)N1CCC(n2c(-c3ccoc3)nc3cccnc32)C1 (centres undefined) | - | -
COc1ccccc1C1NCCc2c1[nH]c1ccccc21 (centres undefined) | - | -
Cn1nc(-c2nc(-c3cccc(F)c3)no2)c2c1CCN(C(=O)c1cccs1)C2 | - | 61.1
Cc1cccc(NC(=O)COc2ccc(Br)cc2)n1 | - | -
COc1cc(/C=C2/C(=O)N(c3ccccc3)N=C2C)ccc1OCc1ccccc1 | - | -
CC1=C(C(=O)Nc2ccc(F)c(F)c2)C(c2ccc(C(C)C)cc2)NC(=O)N1 (centres undefined) | - | -
Cc1ccc(CNC(=O)c2ccc3c(c2)Sc2ncccc2C(=O)N3C)cc1 | - | -

Compound activity: PubChem, University of Kansas High Throughput Screening Laboratory
